Assay results from PubChem BioAssay (EPA / NIEHS).
Active and inactive are the calls of the source. Rule for the calls: active = hit-call score of the fitted dose curve at least 0.9, where 1 is the maximum; inactive = score below 0.9.

Assays:
[1] = APR_HepG2_P-H2AX_72hr: Apredica 72-hour HepG2 Assay for H2AX Phosphorylation (AID 2282916); details: imaging, actives raise or lower the signal;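 note: phospho-histone H2A.x immunostain intensity per cell marking DNA damage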
How it was run: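 Readout: phospho-H2A.x immunofluorescence (FITC secondary) plus Hoechst nuclear stain, high-content imaging at 20x, six fields/well. HepG2, 72 hr compound exposure, 0.39–200 uM, final DMSO 0.5% v/v. Gain or loss fitted relative to DMSO baseline.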

[2] = APR_HepG2_MitoMembPot_72hr: Apredica 72-hour HepG2 Assay for Mitochondrial Membrane Potential (AID 2282917); details: imaging, actives raise or lower the signal
How it was run: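 HepG2 cells dosed 72 hr with compound at 0.39–200 uM in duplicate, 0.5% v/v DMSO final. Mitochondria stained with 250 nM MitoTracker Red CMXRos for 30 min before formaldehyde fixation, imaged by high-content fluorescence; bidirectional fit versus DMSO.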

[3] = APR_HepG2_MitoticArrest_72hr: Apredica 72-hour HepG2 Assay for Mitotic Arrest (AID 2282918); details: high-content imaging, actives raise or lower the signal
How it was run: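 HepG2 cells treated 72 h at 0.39–200 uM, 0.5% DMSO final; formaldehyde-fixed, stained with Hoechst 33342 and phospho-histone H3 antibody, imaged by high-content fluorescence; bidirectional fit versus DMSO.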

[4] = APR_HepG2_MicrotubuleCSK_72hr: Apredica 72-hour HepG2 Assay for Microtubule CSK Stabilty (AID 2282919); details: HepG2 microtubule cytoskeleton, high-content imaging, actives raise or lower the signal
How it was run: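 HepG2, 72 hr cmpd exposure, 0.39–200 uM (10 pts, duplicate), 0.5% DMSO. 3.7% formaldehyde fix, 0.5% Triton perm, anti-alpha-tubulin/Cy5 plus Hoechst. HCS fluorescence intensity; bidirectional fit vs DMSO baseline; taxol as positive control.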

[5] = APR_HepG2_P-H2AX_24hr: Apredica 24-hour HepG2 Assay for H2AX Phosphorylation (AID 2282920); details: high-content imaging, actives raise or lower the signal
How it was run: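 HepG2 cells dosed 24 h at 0.39–200 uM (10 points, duplicate, 0.5% DMSO final). Formaldehyde-fixed and permeabilized, then immunostained for phospho-H2A.x with Hoechst. Fluorescence quantified by high-content imaging, fitted bidirectionally versus DMSO.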

[6] = APR_HepG2_StressKinase_72hr: Apredica 72-hour HepG2 Assay for Stress Kinase (AID 2282921); details: HepG2 stress kinase (phospho-c-Jun) imaging, actives raise or lower the signal
How it was run: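 Phospho-c-Jun immunofluorescence measured by high-content imaging at 20x, six fields per well; bidirectional curve fitting against DMSO as baseline. Dosing: 0.39–200 uM, 72 h, 0.5% DMSO final.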

[7] = APR_HepG2_StressKinase_24hr: Apredica 24-hour HepG2 Assay for Stress Kinase (AID 2282922); details: HepG2 stress kinase (phospho-c-Jun) imaging, actives raise or lower the signal
How it was run: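 Read-out: phospho-c-Jun immunofluorescence (Cy3 secondary) quantified by high-content imaging at 20x, nuclei defined by Hoechst 33342. Human HepG2 liver cells dosed 24 hr, 0.39–200 uM, DMSO 0.5% v/v; gain or loss of signal fitted relative to DMSO.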

[8] = APR_HepG2_p53Act_72hr: Apredica 72-hour HepG2 Assay for p53 Activation (AID 2282923); details: high-content imaging, actives raise or lower the signal;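 note: average cellular p53 protein immunofluorescence intensity in HepG2 cells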
How it was run: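 Readout: p53 immunofluorescence quantified by automated high-content imaging at 20x, six fields per well, nuclei located via Hoechst. Dosing ran 72 hr over ten concentrations from 0.39 to 200 uM; bidirectional curve fitting against DMSO baseline.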

[9] = APR_HepG2_MitoMass_72hr: Apredica 72-hour HepG2 Assay for Mitochondrial Mass (AID 2282924); details: high-content imaging, actives raise or lower the signal;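 note: MitoTracker Red CMXRos stain intensity per cell imaged as mitochondrial mass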
How it was run: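 Read-out: MitoTracker Red fluorescence intensity from automated imaging (20x, six fields per well) in human HepG2 liver cells. Dosing ran 72 hr, 0.39–200 uM, 0.5% DMSO; bidirectional curve fitting versus DMSO baseline.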

[10] = APR_HepG2_NuclearSize_72hr: Apredica 72-hour HepG2 Assay for Nuclear Size (AID 2282925); details: high-content imaging, actives raise or lower the signal
How it was run: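 Read-out: nuclear diameter from Hoechst 33342 images (ArrayScan, 20x, six fields/well), via cell-cycle image analysis. HepG2 were dosed 0.39–200 uM for 72 hr in 0.5% DMSO. Bidirectional fit relative to DMSO.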

[11] = ATG_CRE_CIS: Attagene CIS-FACTORIAL HepG2 Assay for human cAMP Responsive Element (CRE) binding protein 3 (AID 2282926); details: HepG2 CRE cis-reporter, Attagene multiplexed mRNA; actives raise or lower the signal
How it was run: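 Induced reporter mRNA from a CRE cis element, measured in HepG2 among many multiplexed units at 24 h. Detection used RT-PCR plus capillary electrophoresis of fluorescent fragments; DMSO served as negative control.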

[12] = target: CCAAT/enhancer-binding protein beta (Homo sapiens) (UniProt P17676); assay: ATG_C_EBP_CIS: Attagene CIS-FACTORIAL HepG2 Assay for human CCAAT/Enhancer Binding Protein (C/EBP) beta (AID 2282927); details: HepG2 Attagene cis-factorial transcription factor reporter; actives raise or lower the signal
Sequence of CCAAT/enhancer-binding protein beta (Homo sapiens) (P17676 whole entry, looked up): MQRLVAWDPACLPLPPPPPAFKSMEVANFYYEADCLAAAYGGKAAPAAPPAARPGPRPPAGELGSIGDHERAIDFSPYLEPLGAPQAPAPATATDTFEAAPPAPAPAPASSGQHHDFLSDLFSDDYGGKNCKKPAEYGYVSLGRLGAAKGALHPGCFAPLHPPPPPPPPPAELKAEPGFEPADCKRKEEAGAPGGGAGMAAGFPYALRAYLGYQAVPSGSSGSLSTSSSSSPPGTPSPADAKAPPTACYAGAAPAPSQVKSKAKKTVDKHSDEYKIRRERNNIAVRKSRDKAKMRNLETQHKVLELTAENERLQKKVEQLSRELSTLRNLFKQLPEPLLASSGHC
How it was run: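 HepG2, transient MRTU transfection, 24 h treatment. RT-PCR plus CE fluorescence; DMSO negative control, bidirectional fit.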

[13] = ATG_CMV_CIS: Attagene CIS-FACTORIAL HepG2 Assay for human CMV (Internal Marker) (AID 2282928); details: HepG2 CMV promoter reporter, transcription factor profiling; actives raise or lower the signal;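 note: endpoint acts as a background internal control marker rather than a target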
How it was run: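 24 h chemical treatment, HepG2 with transient multi-reporter transfection; RNA → oligo(dT) RT → PCR → 6-FAM extension → HpaI digest → CE fluorescence. Bidirectional fit, DMSO negative control.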

[14] = ATG_DR4_LXR_CIS: Attagene CIS-FACTORIAL HepG2 Assay for human Liver X Receptor (LXR), DR4 submotif (AID 2282929); details: HepG2 Attagene DR4 cis-reporter, mRNA transcription; actives raise or lower the signal
How it was run: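 The endpoint is DR4-element-driven reporter transcripts after 24 h chemical exposure of transfected HepG2 cells. These were measured via RT-PCR and capillary electrophoresis, and gain or loss of signal was fitted relative to DMSO controls.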

[15] = target: Aryl hydrocarbon receptor (Homo sapiens) (UniProt P35869); assay: ATG_Ahr_CIS: Attagene CIS-FACTORIAL HepG2 Assay for human Aryl Hydrocarbon Receptor (Ahr) (AID 2282930); details: HepG2 AhR cis-factorial reporter transcription; actives raise or lower the signal
Sequence of Aryl hydrocarbon receptor (Homo sapiens) (P35869 whole entry, looked up): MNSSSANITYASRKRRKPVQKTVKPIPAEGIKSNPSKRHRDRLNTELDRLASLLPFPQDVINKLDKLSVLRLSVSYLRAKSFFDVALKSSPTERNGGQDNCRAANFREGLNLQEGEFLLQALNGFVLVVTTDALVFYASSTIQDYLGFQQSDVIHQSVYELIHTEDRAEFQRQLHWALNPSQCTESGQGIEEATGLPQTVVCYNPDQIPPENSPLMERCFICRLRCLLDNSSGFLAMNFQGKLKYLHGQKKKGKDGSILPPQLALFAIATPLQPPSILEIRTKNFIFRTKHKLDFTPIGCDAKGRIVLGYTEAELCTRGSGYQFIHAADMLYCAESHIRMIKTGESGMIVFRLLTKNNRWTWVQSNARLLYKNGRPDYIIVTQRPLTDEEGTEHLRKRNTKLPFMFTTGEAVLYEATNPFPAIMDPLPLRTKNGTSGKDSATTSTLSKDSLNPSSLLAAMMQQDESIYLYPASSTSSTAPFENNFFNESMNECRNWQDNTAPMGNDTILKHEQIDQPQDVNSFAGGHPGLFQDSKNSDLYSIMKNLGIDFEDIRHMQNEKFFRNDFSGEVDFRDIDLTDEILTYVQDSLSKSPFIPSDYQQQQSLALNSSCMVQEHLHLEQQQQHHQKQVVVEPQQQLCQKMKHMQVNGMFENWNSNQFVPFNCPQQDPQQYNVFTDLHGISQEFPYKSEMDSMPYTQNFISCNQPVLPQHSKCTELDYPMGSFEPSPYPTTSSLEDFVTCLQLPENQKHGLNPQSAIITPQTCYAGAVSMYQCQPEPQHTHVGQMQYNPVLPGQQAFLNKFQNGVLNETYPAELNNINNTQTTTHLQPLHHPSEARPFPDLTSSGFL
How it was run: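 Endogenous factor activity is tracked through cis-promoter reporter units transfected into HepG2 cells. Transcript levels at 24 h are read by fluorescent RT-PCR and capillary electrophoresis, with activity in either direction scored relative to DMSO.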

[16] = ATG_AP_1_CIS: Attagene CIS-FACTORIAL HepG2 Assay for human Activator Protein 1 (AP-1) (AID 2282931); details: HepG2 Attagene cis-factorial AP-1 reporter mRNA; actives raise or lower the signal
How it was run: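 Readout is reporter transcript level from endogenous transcription factor activity, quantified by RT-PCR with fluorescent primer extension and capillary electrophoresis. Transiently transfected HepG2 cells, 24 h exposure. Curves fitted both directions versus DMSO.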

[17] = ATG_AP_2_CIS: Attagene CIS-FACTORIAL HepG2 Assay for human Activator Protein 2 (AP-2) (AID 2282932); details: HepG2 AP-2 cis-reporter, Attagene transcription factor profiling; actives raise or lower the signal
How it was run: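 Read-out: fluorescent reporter mRNA via RT-PCR and capillary electrophoresis, 24 h post-dose in transiently transfected HepG2. Endogenous factors drive cis-promoter reporters; gain or loss of signal fitted bidirectionally against DMSO.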

[18] = ATG_BRE_CIS: Attagene CIS-FACTORIAL HepG2 Assay for human Bone Morphogenetic Protein (BMP) Response Element (BRE) (AID 2282933); details: HepG2 BMP response element reporter, Attagene transcription factor profiling; actives raise or lower the signal
How it was run: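 Multiplexed cis-reporter assay, HepG2, 24 h exposure. mRNA from reporter units quantified via RT-PCR/CE; DMSO baseline; bidirectional curve fit.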

[19] = target: Transcription factor E2F1 (Homo sapiens) (UniProt Q01094); assay: ATG_E2F_CIS: Attagene CIS-FACTORIAL HepG2 Assay for human E2F Transcription Factor 1 (AID 2282935); details: HepG2 Attagene cis-reporter, E2F reporter RNA transcripts; actives raise or lower the signal
Sequence of Transcription factor E2F1 (Homo sapiens) (Q01094 whole entry, looked up): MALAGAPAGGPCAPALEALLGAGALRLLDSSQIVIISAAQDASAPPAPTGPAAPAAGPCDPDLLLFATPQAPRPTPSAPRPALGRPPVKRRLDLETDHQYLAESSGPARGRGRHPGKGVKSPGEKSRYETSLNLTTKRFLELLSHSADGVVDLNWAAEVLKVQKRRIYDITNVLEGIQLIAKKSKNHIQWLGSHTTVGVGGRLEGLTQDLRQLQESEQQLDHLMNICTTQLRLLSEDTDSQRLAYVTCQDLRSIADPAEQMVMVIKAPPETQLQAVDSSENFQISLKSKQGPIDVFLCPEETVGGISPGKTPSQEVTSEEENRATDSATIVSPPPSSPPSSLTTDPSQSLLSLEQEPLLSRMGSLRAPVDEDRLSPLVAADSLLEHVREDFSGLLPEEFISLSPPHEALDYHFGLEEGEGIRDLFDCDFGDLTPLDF
How it was run: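 Transient MRTU transfection of HepG2; 24 h compound exposure; RNA → oligo(dT) RT → PCR → FAM label → HpaI cut → CE fluorescence. Gain/loss of signal fit against DMSO.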

[20] = target: Retinoic acid receptor alpha (Homo sapiens) (UniProt P10276); assay: ATG_DR5_RAR_CIS: Attagene CIS-FACTORIAL HepG2 Assay for human Retinoic Acid Receptor Alpha (RARE), DR5 submotif (AID 2282934); details: HepG2 Attagene cis-factorial RARE DR5 reporter, mRNA; actives raise or lower the signal
Sequence of Retinoic acid receptor alpha (Homo sapiens) (P10276 whole entry, looked up): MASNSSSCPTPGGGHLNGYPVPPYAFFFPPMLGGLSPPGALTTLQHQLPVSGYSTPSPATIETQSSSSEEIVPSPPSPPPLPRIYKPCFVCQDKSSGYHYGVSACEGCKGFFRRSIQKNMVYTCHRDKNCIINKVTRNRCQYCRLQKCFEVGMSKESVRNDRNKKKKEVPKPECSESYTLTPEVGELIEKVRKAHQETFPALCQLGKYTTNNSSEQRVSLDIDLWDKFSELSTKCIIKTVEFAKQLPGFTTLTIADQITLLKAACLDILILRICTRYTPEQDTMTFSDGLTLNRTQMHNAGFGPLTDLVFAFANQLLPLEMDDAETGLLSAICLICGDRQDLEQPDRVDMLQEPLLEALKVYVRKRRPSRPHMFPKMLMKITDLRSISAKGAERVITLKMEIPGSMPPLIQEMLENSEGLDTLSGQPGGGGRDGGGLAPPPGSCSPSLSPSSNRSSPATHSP
How it was run: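 After 24 h of chemical exposure, transiently transfected HepG2 cells were lysed for total RNA; the DR5-regulated reporter transcript was quantified via RT-PCR and capillary electrophoresis, with activity fitted bidirectionally against DMSO.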

Measured: AC50

CCOCCO
not listed: [20]
inactive: all other assays above

COCCOCCOCCOC
not listed: [20]
inactive: all other assays above

CCCN(C1CCN(C(=O)C2CCNCC2)CC1)[C@@H]1CCc2ccc(OC)cc2C1
active: [1] 64 µM | [3] 53 µM | [5] 80.8 µM | [8] 68.9 µM | [9] 111 µM | [14] 68.6 µM | [15] 32.9 µM | [17] 82.6 µM | [18] 53.3 µM
inactive: all other assays above

CC(C)=CCC/C(C)=C/CO
active: [8] 107 µM
not listed: [20]
inactive: all other assays above

CCCCCCCCCCCCCCCO
active: [3] 95.6 µM | [13] 56.6 µM | [14] 57.7 µM
inactive: all other assays above

O=C(O)c1cc(N=Nc2ccc(S(=O)(=O)Nc3ccccn3)cc2)ccc1O
active: [2] 88.8 µM
inactive: all other assays above

CC(C)=CCC/C(C)=C\CO
active: [9] 94.5 µM
not listed: [20]
inactive: all other assays above

CCCC(=O)OCC
not listed: [20]
inactive: all other assays above

CCCCC(CC)COC(=O)CCCCCCCCC(=O)OCC(CC)CCCC (stereo not given)
active: [1] 68.2 µM | [2] 83.4 µM | [3] 111 µM | [4] 87.6 µM | [5] 116 µM | [9] 36.5 µM | [11] 25.2 µM
not listed: [20]
inactive: all other assays above

CC(C)(O)c1coc(S(=O)(=O)NC(=O)Nc2c3c(cc4c2CCC4)CCC3)c1
not listed: [20]
inactive: all other assays above

O=C(CCCCCCCCc1cccnc1)N1CCC(C=C(c2ccccc2)c2ccccc2)CC1
active: [11] 14.5 µM | [12] 9.03 µM | [13] 14 µM | [14] 14.4 µM | [15] 0.874 µM | [16] 9.05 µM | [17] 56.3 µM | [18] 3.07 µM
not listed: [20]
inactive: all other assays above

CCOc1cccc(-n2cc(C(=O)N3CCN(c4cc(C(=O)O)c5ccccc5c4)CC3)nc2-c2ccc(C)cc2)c1
active: [1] 89.5 µM | [3] 77.2 µM | [5] 90.4 µM | [6] 60.2 µM | [8] 76.1 µM | [14] 25.1 µM | [16] 18.4 µM | [18] 54.7 µM
not listed: [20]
inactive: all other assays above

CC(=O)OCCC(C)C
not listed: [20]
inactive: all other assays above

C=CCCCCCCCCC(=O)O
not listed: [20]
inactive: all other assays above

CCc1cc(SCc2sc(-c3ccc(C(F)(F)F)cc3)nc2CN2CCN(c3ccc(OC)cc3)CC2)ccc1OCC(=O)O
inactive: [4] | [6] | [7] | [10] | [11] | [12] | [13] | [16] | [17]
active: [1] 48 µM | [2] 116 µM | [3] 45 µM | [5] 54.5 µM | [8] 59 µM | [9] 33.2 µM | [14] 3.68 µM | [15] 17.4 µM | [18] 18.2 µM | [19] 1.9 µM

Cn1cnc([N+](=O)[O-])c1Sc1ncnc2nc[nH]c12
active: [13] 35.3 µM | [16] 28.1 µM
not listed: [20]
inactive: all other assays above

CNS(=O)(=O)c1cc(C(=O)N2CCC(CCN3C4CCC3CC(n3c(C)nc5ccccc53)C4)(c3cccc(F)c3)CC2)c(Cl)cc1F (stereo not given)
active: [1] 11.1 µM | [3] 10.3 µM | [4] 65.2 µM | [5] 52.9 µM | [7] 54.4 µM | [14] 7.55 µM
not listed: [20]
inactive: all other assays above

CCCCCCCCO
not listed: [20]
inactive: all other assays above
